ALDH1A1 inh: inhibitors of human aldehyde dehydrogenase 1A1. Purified ALDH1A1, NADH fluorescence, propionaldehyde substrate. 220,000 compounds, 7.3% hits. P00352. AID 1030. Potency, µM (highest dose often 75.3 µM), most hits filed as inhibitors; active = well fitted inhibition curve with a large enough effect, not every such curve was filed as active; inconclusive = small, poorly fitted or top-dose-only effect, or another doubt; inactive = no such curve, though single readings can be large or run the other way
IMPase Li cell: cell-permeable IMPase inhibitors with lithium potentiation; CHO-M1 cells, IP1 TR-FRET (IP-One), carbachol + lithium; Potency, µM (highest dose often 59.4 µM), usual class: inhibitors; AID 1457; 210,000 compounds, 0.35% hits;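 also: IP1 builds up when IMPase is blocked and the TR-FRET signal falls; nearly all actives have a fitted effect of over 50% in size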
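Readout is a homogeneous TR-FRET IP1 immunoassay (Ex 320, Em 665 and 620), where raised cytosolic IP1 lowers signal. Cells were CHO-M1 treated 30 min at 37C with test compounds plus a little lithium; AC50 values came from Hill-equation fitting.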
PNC inhibitor: blocks assembly of the perinucleolar compartment; 140,000 compounds, 3.1% hits; activity change (PNC), negative = inhibition, % at 10 µM; PC3M PTB-GFP, PNC prevalence imaging, 16 h; stronger effect = lower value;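 active = readout at or below -70, meaning at least 70% loss of cells showing the perinucleolar compartment, a nuclear body marking cancer cells; inconclusive = readout between -30 and a set limit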
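Compounds are pinned in duplicate onto adhered PC3M cells stably expressing GFP-tagged PTB and incubated 16 h at 37 C. Cells are then fixed, nuclei stained with Hoechst, and PNC-positive cells counted.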
IMPase cell inh: IMPase inhibition in cells | CHO-M1 cells, IP1 accumulation, HTRF TR-FRET ratio | AID 901 | inhibition (IP1 accumulation), % at 46.1 µM | 120,000 tested, under 10 active | P97697; active = well fitted curve in the direction sought with a large enough effect in the signal ratio, not every such curve was filed as active; inconclusive = small, poorly fitted or top-dose-only effect, or a change in a side signal; inactive = no such curve, though single readings can be large or run the other way; the % refers to the signal ratio;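 also: cells stimulated with carbachol in lithium chloride buffer; higher means more IMPase inhibition seen as more IP1 and lower FRET ratio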
Target sequence (P97697 whole entry, looked up): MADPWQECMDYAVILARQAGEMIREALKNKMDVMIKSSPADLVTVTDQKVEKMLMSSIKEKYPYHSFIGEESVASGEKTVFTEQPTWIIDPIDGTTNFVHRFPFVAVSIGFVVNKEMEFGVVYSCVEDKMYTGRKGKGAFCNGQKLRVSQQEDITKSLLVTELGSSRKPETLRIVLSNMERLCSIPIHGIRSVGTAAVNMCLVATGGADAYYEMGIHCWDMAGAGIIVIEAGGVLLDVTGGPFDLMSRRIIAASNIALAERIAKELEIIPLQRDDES
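Elevated IP1 in lysates lowers TR-FRET signal (665/620 ratio and 620 channel reported). Cells were CHO-M1, given carbachol (50 uM as added) plus 50mM LiCl, pH 7.4, 30 min, 37C; compounds titrated up to 46 uM; AC50 by Hill equation.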
HPGD inh: inhibitors of human 15-hydroxyprostaglandin dehydrogenase (HPGD) | Potency, µM, actives largely listed as inhibitors | 150,000 compounds, 4.3% hits | AID 894 | purified HPGD, NADH fluorescence kinetic, PGE2 substrate; active = well fitted inhibition curve with a large enough effect, not every such curve was filed as active; inconclusive = small, poorly fitted or top-dose-only effect, or another doubt; inactive = no such curve, though single readings can be large or run the other way
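NADH formation kinetics: reaction with 30 uM PGE2 and 1 mM NAD+ (final), 20 nM enzyme, Tris-HCl pH 8 with Tween 20, after 15 min compound preincubation at room temperature. Fluorescence change, last versus first of five reads.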
NPSR antagonist: blocks cAMP signaling of the human neuropeptide S receptor; Q6W5P4; CHO-NPSR cells, cAMP TR-FRET, antagonist mode; Potency, µM (titrated, usually from 38.3 µM), hits mostly inhibitors; 220,000 compounds, 1% hits; AID 1461; also: nearly all actives have a fitted effect of over 50% in size
Target sequence (Q6W5P4 whole entry, looked up): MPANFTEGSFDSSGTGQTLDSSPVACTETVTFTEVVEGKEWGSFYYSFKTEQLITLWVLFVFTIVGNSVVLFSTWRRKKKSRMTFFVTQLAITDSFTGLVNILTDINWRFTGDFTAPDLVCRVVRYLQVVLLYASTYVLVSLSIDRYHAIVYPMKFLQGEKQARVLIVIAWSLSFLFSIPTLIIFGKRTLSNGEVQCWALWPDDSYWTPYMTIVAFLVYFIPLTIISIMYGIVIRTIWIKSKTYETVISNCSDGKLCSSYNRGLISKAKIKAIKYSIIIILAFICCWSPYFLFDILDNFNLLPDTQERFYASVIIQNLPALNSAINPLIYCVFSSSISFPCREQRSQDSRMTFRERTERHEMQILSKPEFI
A number is an active result; i = inactive; ? = inconclusive; nt = not tested or not shown; [ ] = another dose, or the depositor's remark. This is a sample that favours compounds with a hit; in the whole collection about 11% have one here. Unless noted, calls follow the shape of the dose curve; as a rule, active = well fitted curve in the direction sought with a large enough effect; inconclusive = small, poorly fitted or top-dose-only effect, or another doubt; inactive = no such curve, though single readings can be large; an effect the other way counts as inactive or inconclusive.

SMILES	ALDH1A1 inh	IMPase Li cell	PNC inhibitor	IMPase cell inh	HPGD inh	NPSR antagonist
CCOC(=O)C1=C(NC(=S)NC(=O)c2ccccc2)c2ccccc2CC1C(C)C (centres undefined)	15µM	i	-96	i	i	?
COc1cccc(C(=O)NC(=S)Nc2ccc3oc(=O)ccc3c2)c1	1.4µM	nt	i	i	nt	i
Cc1ccccc1Cn1c(CN2CCN(C(=O)c3ccco3)CC2)nc2c1c(=O)n(C)c(=O)n2C	?	i	i	i	i	i
O=C(N/N=C(\CC(=O)c1cccs1)C(F)(F)F)c1cccnc1	20µM	nt	nt	nt	nt	i
COc1cc(S(=O)(=O)NCC2CCCO2)ccc1Br (centres undefined)	i	i	-112	i	i	i
Cc1cccc(N2C(=O)CC(N3CCN(C(=O)c4ccccc4)CC3)C2=O)c1 (centres undefined)	25µM	i	i	i	i	i
O=C(Nc1ccc(-n2cnnn2)cc1)C1CCCCC1	i	i	i	i	i	i
C=CCN1C(=O)C(Cc2ccc(OCC)cc2)S/C1=N\N=C\c1cccs1 (centres undefined)	4.5µM	i	i	i	i	i
Cc1nc(N2CCN(c3ccccc3)CC2)nc2c1C(=O)CCC2	?	i	?	i	?	i
O=C(CN1CCC(n2nnc3cc(F)ccc32)CC1)NCc1ccco1	14.1µM	i	-118.5	i	i	i[7.67 µM]
NC(=O)C1CCN(C(=O)CN2CCCc3ccccc32)CC1	20µM	i	i	i	?	i
CCSC1=N/C(=C\c2ccc(C(=O)O)cc2)C(=O)S1	i	i	i	i	i	i
COc1cccc(C2C(C(=O)c3cc4cccc(OC)c4o3)=C(O)C(=O)N2c2cc(C)on2)c1OC (centres undefined)	?	10µM	i	?	i	6.3µM
Cc1cc2oc(=O)cc(CSc3nc(N)cc(N)n3)c2cc1C(C)C	18µM	i	?	i	i	i
CC(NC(=O)C1CCN(S(=O)(=O)c2cc([N+](=O)[O-])ccc2Cl)CC1)c1ccccc1 (centres undefined)	?	i	i	nt	i	i
Cc1nn(-c2ccccc2)c(C)c1C(=O)OCC(=O)N1CC(=O)Nc2ccccc21	i	i	i	i	i	i
FC(F)(F)c1ccc(Sc2n[nH]c(C(F)(F)F)n2)nc1	i	nt	nt	nt	nt	i
CS(=O)(=O)NC1c2cccc3cccc(c23)C1Sc1nncn1/N=C/c1ccco1 (centres undefined)	?	i	i	i	i	i
COc1cc(/C=N/NC(=Nc2ccc(C)cc2)c2nc3ccccc3s2)ccc1O	i	i	i	i	i	10µM
CSc1nnc2c3cc(C)ccc3n(Cc3ccccc3)c2n1	14µM	?	i	i	?	i
COc1ccccc1C(c1nnnn1CC1CCCO1)N1CCC(C(N)=O)CC1 (centres undefined)	i	i	-100	i	i	i
COc1ccc(C(c2c(O)nc(SC)n(C)c2=O)c2c(O)nc(SC)n(C)c2=O)cc1O	14µM	i	?	nt	i	i
O=C(NCCc1csc(-c2ccccc2)n1)c1ccc(Br)o1	i	i	i	i	?	i
CCCn1c(N2CCN(CC(=O)NCc3cccs3)CC2)nc2ccccc21	?	i	-86.9	i	i	i
Cc1cc(C(=O)C(C)Cl)c(C)n1Cc1ccco1 (centres undefined)	7.08µM	i	nt	nt	nt	i
SMILES	ALDH1A1 inh	IMPase Li cell	PNC inhibitor	IMPase cell inh	HPGD inh	NPSR antagonist
CCOC(=O)c1c(NC(C)=O)sc2c(O)c(Br)cc(Br)c12	?	i	i	nt	i	i
COc1ccc(N2C(=O)c3ccccc3NC2c2ccc(OC)c(CSc3ccccn3)c2)cc1 (centres undefined)	?	?	i	?	?	12.6µM
COc1ccc(C(c2nnnn2Cc2ccccc2)N2CCN(c3nc4ccccc4s3)CC2)cc1OC (centres undefined)	i	i	i	i	i	i
CN=CC1=C(O)c2ccccc2C1=O	i	i	i	i	i	i
N#Cc1ccc(Oc2ccc(NC(=O)C3CC=CCC3C(=O)O)cc2)cc1 (centres undefined)	0.5µM	i	nt	nt	nt	i
CSc1ncccc1C(=O)OCC(=O)Nc1ccc(S(=O)(=O)N2CCCC2)cc1	?	i	i	nt	i	i
COc1cccc(C(=O)N2CCN(C(=O)c3cccs3)CC2)c1OC	22.4µM	i	i	?	i	i
CC1(C)CC(=O)C2=C(C1)OC1=C(C(=O)CC(C)(C)C1)C2c1ccc(O)c([N+](=O)[O-])c1	i	i	nt	nt	nt	i
CSc1nc(C2CC2)cc(-c2cccs2)c1C#N	?	i	?	i	?	i
Cc1c(NC2(c3nnnn3-c3ccc(Br)cc3)CCCCC2)c(=O)n(-c2ccccc2)n1C	?	i	i	i	i	?
COc1ccc2c(c1)CCc1cc(C(=O)O)sc1-2	nt	nt	nt	nt	nt	i
CC(NC(=O)Nc1ccc([N+](=O)[O-])cc1)C(c1ccccc1)N1CCOCC1 (centres undefined)	2.5µM	i	nt	nt	nt	i
Cc1ccc(NC(=O)CN(C)CC(=O)Nc2ccc(N3CCOCC3)cc2)c(C)c1	i	i	i	nt	i	i
CCc1ccc(CN(C)C(=O)CCc2nnc(CCc3ccccc3OC)o2)nc1	i	i	nt	nt	nt	i
Oc1c(C(c2ccco2)N2CCOCC2)sc2ncnn12 (centres undefined)	14.1µM	i	i	i	i	i
COc1ccc(/C=N/S(=O)(=O)CCc2ccccc2)c(OC)c1	i	i	i	i	?	i
Cc1ccc(-c2cc(C(=O)NCc3cnn(C)c3C)c3cc(Br)ccc3n2)cc1	i	?	i	?	i	?
Cc1ccc(-n2c(N)c(C(=O)N3CCCCC3)sc2=S)cc1	10µM	i	?	i	10µM	i
Cn1c(/C=C/c2ccc([N+](=O)[O-])o2)nc2ccccc2c1=O	?	i	?	i	i	10µM
Cc1cc(C)n2nc(SCN3C(=O)c4ccccc4C3=O)nc2n1	?	13µM	i	i	22µM	i
Cn1c(N)c(C(=O)CSc2nnnn2-c2ccccc2)c(=O)n(C)c1=O	nt	nt	nt	nt	nt	i[7.67 µM]
O=c1c2ccccc2nc(-c2ccccc2)n1CCN1CCOCC1	13µM	i	i	i	i	i
O=[N+]([O-])c1ccc(Cl)c2c1C1C=CCC1C(c1ccccn1)N2 (centres undefined)	?	i	nt	nt	nt	i
CC(C)=C1C(=O)C(c2ccccc2)=C2CN3C(=O)N(CCc4ccccc4)C(=O)[C@]3(Cc3ccc(C(F)(F)F)cc3)[C@H]21	i	i	nt	nt	i	nt
COC(=O)NC1CSCC1OC(=O)CN1C(=O)c2ccccc2C1=O (centres undefined)	i	i	-85	i	i	i
COc1ccc(S(=O)(=O)N2CCCC(C(=O)NC3CCCCC3)C2)cc1 (centres undefined)	i	i	-102.2	i	i	i
Cc1ccc(CSc2ccc(-c3ccc4c(c3)OCO4)nn2)cc1	11µM	i	i	i	?	i
O=C(NNC(=O)C1CCN(S(=O)(=O)c2ccc(Cl)cc2)CC1)c1ccc(S(=O)(=O)N2CCCCC2)cc1	i	i	i	nt	i	i
CC/C(=N/NC(=O)c1ccc(Br)o1)c1ccc(Cl)cc1	i	i	?	nt	i	i

Screens (PubChem)
